Records with an inconclusive call do not appear. The source made the active and inactive calls. Unless noted, calls come from the whole dose curve.

Data on 14 compounds can be found in PubChem BioAssay (Tox21).

The target of assay [1] is Gonadotropin-releasing hormone receptor (Homo sapiens) (UniProt P30968). In words: Human gonadotropin-releasing hormone receptor (GnRHR) small molecule agonists, calcium flux assay in GnRHR-HEK293 cells (AID 1920063). Note: nearly all actives have a fitted effect of over 35% in size. Put shortly: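 Compounds dissolved in DMSO are pin-transferred onto dye-loaded GnRHR-HEK293 cells, which were seeded 18 h before at 37 C/5% CO2. Calcium signal is read as fluorescence intensity at 1 s intervals for 3 min.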
(In general: A change in cytosolic calcium serves as a functional read-out for many receptors and channels.)

Assay [2] deals with KiSS-1 receptor (Homo sapiens) (UniProt Q969F8). Put plainly: Human kisspeptin (KISS1R) small molecule agonists, calcium flux assay in KISS1R-HEK293 cells (AID 1920064; active = well fitted activation curve with a large enough effect in the repeat runs). In short, it runs like this: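 Cell line: HEK293, stable human KISS1R. Dye loading 1 h at 37 C after 18 h culture. Read: kinetic fluorescence, 480/540 nm, 3 min at 1 s intervals.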
Assay [3] can be described thus: G protein-coupled receptor (GPCR) small molecule agonists, calcium flux assay: HEK293 wild type cell line counter screen (AID 1920065). In short, it runs like this:
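Tox21 10K compounds, 15 concentrations each in triplicate, pin-transferred in DMSO onto dye-loaded cells; kinetic read at 480/540 nm for 3 min, 1 s intervals.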

Assay [4] in a line: p53 small molecule agonists, cell-based qHTS assay with human liver microsomes (AID 1963577). Note: potency is the fitted concentration of half-maximal effect. Put shortly: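 p53RE-bla cells, 4,000/well, compound added after 5 h, with human liver microsomes 0.5 mg/mL and NADPH 0.5 mg/mL final; 16 h at 37 C, then LiveBLAzer 2 h RT, fluorescence.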
(qHTS replaces the single test concentration by a dilution series.)

Assay [5] in a line: p53 small molecule agonists, cell-based qHTS assay with rat liver microsomes (AID 1963578). Put shortly: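 p53RE-bla cells, 4,000/well, pre-incubated 5 h, then given compounds plus rat liver microsomes (0.5 mg/mL final) and NADPH (0.5 mg/mL final). Incubation 16 h at 37 C; beta-lactamase reporter read by LiveBLAzer fluorescence after 2 h at room temperature.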
The nature of assay [6]: p53 small molecule agonists, cell-based qHTS assay with rat liver microsomes: qHTS cell viability counter screen (AID 1963580). Note: nearly all actives have a fitted effect of over 45% in size. Put shortly:
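Cytotoxicity counter screen: intracellular ATP read by CellTiter-Glo luminescence in the p53 reporter wells. HCT-116 p53RE-bla cells were treated for 16 h at 37 C alongside rat liver microsomes and NADPH, each 0.5 mg/mL final.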

Assay [7] is described as follows: p53 small molecule agonists, cell-based qHTS assay (AID 1963582; active = well fitted activation curve with a large enough effect in the signal ratio in the repeat runs, not every such curve was filed as active; the % refers to the signal ratio; note: potency is the fitted concentration of half-maximal effect). Put shortly: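 16 h compound exposure (37 C) of p53 response element–bla cells, preceded by 5 h recovery at 37 C/5% CO2; read-out via LiveBLAzer B/G FRET substrate, 2 h RT, fluorescence intensity.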
Assay [8] in a line: cAMP Responsive Elements (CRE) small molecule agonists, cell-based qHTS assay (AID 1963590). In short, it runs like this:
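HEK 293T cells stably bearing CRE-bla were plated at 2,000 cells per well and rested 18 h. Compounds, positive controls or DMSO were added for 3 h at 37 C. LiveBLAzer B/G substrate was then loaded for 2 h at room temperature.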

Assay [9] can be described thus: cAMP Responsive Elements (CRE) small molecule antagonists, cell-based qHTS assay (AID 1963591; active = well fitted inhibition curve with a large enough effect in the signal ratio in the repeat runs, not every such curve was filed as active; the % refers to the signal ratio). Put shortly:
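First, CRE-bla HEK293T cells settled 18 h at 37 C. Next, compound and 0.25 uM final NKH477 were applied for 3 h. Last, LiveBLAzer B/G substrate was loaded for 2 h at room temperature.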

Assay [10] concerns the target Beta-2 adrenergic receptor (Homo sapiens) (UniProt P07550). Put plainly: Adrenergic beta2 receptor (ADRB2) small molecule antagonists, cell-based qHTS assay (AID 1963592). Note: series mostly up to about 92 µM; nearly all actives have a fitted effect of over 50% in size. Put shortly:
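Assay format: CHO-ADRB2 cells, 18-20hr seeding at 37C/5% CO2, then compound plus 1nM isoproterenol agonist mix for 0.5hr RT. Homogeneous time-resolved fluorescence cAMP detection after 1hr, expressed as 665/615 nm ratio.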

Assay [11] has the same target. Put plainly: Adrenergic beta2 receptor (ADRB2) small molecule agonists, cell-based qHTS assay (AID 1963593).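 Note: CHO cells stably overexpressing human ADRB2.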 Put shortly: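 CHO cells stably over-expressing ADRB2 were plated overnight at 37C, then dosed with compounds plus a stimulation mix containing 100uM IBMX and 25uM Ro-20-1724 for 0.5hr at room temperature. cAMP was measured by HTRF competition, 1hr.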
For assay [12], the target named is D(2) dopamine receptor (Homo sapiens) (UniProt P14416). In words: Dopamine D2 receptor (DRD2) small molecule agonists, cell-based qHTS assay (AID 1963594). Note: nearly all actives have a fitted effect of over 35% in size. Put shortly:
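cAMP accumulation in DRD2-HEK293 cells measured by HTRF after 1 h detection; compounds added 10 min before NKH477 (200nM […]) forskolin-analogue stimulation, 30 min at room temperature, with Ro20-1724 present at 0.1 mM final.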

Assay [13] shares this target. Put plainly: Dopamine D2 receptor (DRD2) small molecule antagonists, cell-based qHTS assay (AID 1963595; active = well fitted inhibition curve with a large enough effect in the signal ratio in the repeat runs, with a control signal flat; the % refers to the signal ratio). In short, it runs like this:
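HEK293 cells stably expressing DRD2 were preincubated with 0.1 mM Ro20-1724, then with compound for 10 min at room temperature. Cells were stimulated with 200 nM NKH477 plus 12 nM quinpirole for 30 min, and cAMP was read by HTRF.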

Assay [14] is described as follows: p53 small molecule agonists, cell-based qHTS assay with human liver microsomes: qHTS cell viability counter screen (AID 1963579). Note: nearly all actives have a fitted effect of over 45% in size. In short, it runs like this:
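p53RE-bla cells, 4,000/well, dosed 5 hours after plating, with human liver microsomes (0.5 mg/mL final) plus NADPH (0.5 mg/mL final), 16 hours at 37 C. Viability read as CellTiter-Glo luminescence after 30 min at room temperature.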

A short description of assay [15]: p53 small molecule agonists, cell-based qHTS assay: qHTS cell viability counter screen (AID 1963581). Note: nearly all actives have a fitted effect of over 45% in size. Put shortly: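 ATP content measured by luminescence in HCT-116 p53RE-bla cells treated 16 h at 37 C, same wells as the reporter screen.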
The target in assay [16] is 5-hydroxytryptamine receptor 2A (Homo sapiens) (UniProt P28223). In words: 5-hydroxytryptamine receptor 2A (HTR2A) small molecule agonists, cell-based qHTS assay (AID 1963587). Note: nearly all actives have a fitted effect of over 30% in size. Note: potency is the fitted concentration of half-maximal effect. Put shortly:
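Kinetic calcium-flux fluorescence (2 min, 1 sec intervals) after compound addition in agonist mode. HTR2A-CHO cells were cultured 18 h, then dye-loaded 1 h at 37 C.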

Assay [17] concerns the target Muscarinic acetylcholine receptor M1 (Homo sapiens) (UniProt P11229). Put plainly: Cholinergic receptor muscarinic 1 (CHRM1) small molecule antagonists, cell-based qHTS assay (AID 1963588). Note: nearly all actives have a fitted effect of over 40% in size. In short, it runs like this:
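Compounds were tested at 15 concentrations in three independent runs. Dye-loaded CHRM1-CHO cells were exposed 5 min at room temperature before stimulation by acetylcholine added at 50nM. Intracellular calcium was read kinetically on FDSS for 3 min.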

Assay [18] has the same target. Put plainly: Cholinergic receptor muscarinic 1 (CHRM1) small molecule agonists, cell-based qHTS assay (AID 1963589). Note: nearly all actives have a fitted effect of over 35% in size. In short, it runs like this: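 Homogeneous fluorescence calcium flux, agonist mode. Human M1-expressing CHO cells; compound dosed at 15 concentrations, three independent runs; signal sampled every 1 sec.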
Assay [19] deals with 5-hydroxytryptamine receptor 2A (Homo sapiens) (UniProt P28223). Put plainly: 5-hydroxytryptamine receptor 2A (HTR2A) small molecule antagonists, cell-based qHTS assay (AID 1963586). Note: nearly all actives have a fitted effect of over 45% in size. Note: potency is the fitted concentration of half-maximal effect. In short, it runs like this: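 CHO cells stably expressing human HTR2A were plated for 18 h at 37 C, then loaded with calcium dye for 1 h. Compounds were preincubated 5 min at room temperature before DOI (4 nM solution) was added. Kinetic fluorescence was read for 3 min.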
5-hydroxytryptamine receptor 2A (Homo sapiens), sequence (P28223 whole entry, looked up): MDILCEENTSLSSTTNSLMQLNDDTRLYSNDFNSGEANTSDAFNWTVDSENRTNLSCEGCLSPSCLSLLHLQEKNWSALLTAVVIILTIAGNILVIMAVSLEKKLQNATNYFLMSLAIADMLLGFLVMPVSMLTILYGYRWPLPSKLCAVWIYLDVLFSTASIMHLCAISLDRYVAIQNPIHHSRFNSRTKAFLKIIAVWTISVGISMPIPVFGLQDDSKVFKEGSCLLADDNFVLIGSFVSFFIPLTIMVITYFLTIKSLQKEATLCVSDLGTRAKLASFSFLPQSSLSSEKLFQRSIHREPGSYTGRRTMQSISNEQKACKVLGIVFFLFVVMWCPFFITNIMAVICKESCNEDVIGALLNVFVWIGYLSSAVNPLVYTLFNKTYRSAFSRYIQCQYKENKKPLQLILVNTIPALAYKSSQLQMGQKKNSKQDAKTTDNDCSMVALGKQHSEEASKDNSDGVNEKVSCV

Muscarinic acetylcholine receptor M1 (Homo sapiens), sequence (P11229 whole entry, looked up): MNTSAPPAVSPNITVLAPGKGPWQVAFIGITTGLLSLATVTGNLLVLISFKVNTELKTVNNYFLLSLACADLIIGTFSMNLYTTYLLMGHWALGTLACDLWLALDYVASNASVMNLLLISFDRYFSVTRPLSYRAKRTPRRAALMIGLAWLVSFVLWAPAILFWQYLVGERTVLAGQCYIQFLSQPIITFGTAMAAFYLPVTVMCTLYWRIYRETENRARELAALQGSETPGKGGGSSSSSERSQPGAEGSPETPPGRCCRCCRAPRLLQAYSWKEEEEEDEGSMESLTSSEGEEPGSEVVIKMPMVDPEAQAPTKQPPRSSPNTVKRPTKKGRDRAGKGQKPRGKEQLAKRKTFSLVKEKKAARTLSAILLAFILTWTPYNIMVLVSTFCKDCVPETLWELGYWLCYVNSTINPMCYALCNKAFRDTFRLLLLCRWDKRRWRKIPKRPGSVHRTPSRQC
D(2) dopamine receptor (Homo sapiens), sequence (P14416 whole entry, looked up): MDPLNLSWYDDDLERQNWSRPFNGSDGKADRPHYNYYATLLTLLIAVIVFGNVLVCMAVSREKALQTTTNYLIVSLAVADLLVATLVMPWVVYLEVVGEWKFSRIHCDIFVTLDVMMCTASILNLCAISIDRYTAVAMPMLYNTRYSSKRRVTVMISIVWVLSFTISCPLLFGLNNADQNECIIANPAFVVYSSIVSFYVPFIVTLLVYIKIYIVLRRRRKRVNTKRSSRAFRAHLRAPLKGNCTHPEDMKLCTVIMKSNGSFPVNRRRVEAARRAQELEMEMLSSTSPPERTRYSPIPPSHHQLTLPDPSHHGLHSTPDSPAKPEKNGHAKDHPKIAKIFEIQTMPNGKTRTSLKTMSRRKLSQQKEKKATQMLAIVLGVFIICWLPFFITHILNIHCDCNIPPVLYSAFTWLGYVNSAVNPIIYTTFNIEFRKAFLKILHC
Gonadotropin-releasing hormone receptor (Homo sapiens), sequence (P30968 whole entry, looked up): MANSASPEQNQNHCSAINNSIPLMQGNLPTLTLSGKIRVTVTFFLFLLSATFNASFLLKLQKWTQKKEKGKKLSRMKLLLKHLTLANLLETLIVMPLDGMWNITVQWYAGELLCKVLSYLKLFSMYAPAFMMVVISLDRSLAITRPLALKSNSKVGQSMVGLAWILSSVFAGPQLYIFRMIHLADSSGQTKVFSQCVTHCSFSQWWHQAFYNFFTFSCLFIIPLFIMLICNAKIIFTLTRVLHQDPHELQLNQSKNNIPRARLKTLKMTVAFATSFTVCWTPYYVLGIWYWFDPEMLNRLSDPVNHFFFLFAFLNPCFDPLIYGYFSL
KiSS-1 receptor (Homo sapiens), sequence (Q969F8 whole entry, looked up): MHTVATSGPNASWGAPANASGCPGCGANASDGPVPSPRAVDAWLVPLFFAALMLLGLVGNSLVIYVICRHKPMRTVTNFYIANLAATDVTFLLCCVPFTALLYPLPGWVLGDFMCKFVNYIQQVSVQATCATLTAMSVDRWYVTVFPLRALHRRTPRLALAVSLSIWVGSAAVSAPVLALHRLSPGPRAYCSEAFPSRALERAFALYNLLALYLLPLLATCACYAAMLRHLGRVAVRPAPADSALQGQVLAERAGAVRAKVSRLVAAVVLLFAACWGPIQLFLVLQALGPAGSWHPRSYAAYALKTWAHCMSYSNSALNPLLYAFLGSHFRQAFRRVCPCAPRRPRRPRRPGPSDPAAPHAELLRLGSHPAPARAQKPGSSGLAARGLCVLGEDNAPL
Beta-2 adrenergic receptor (Homo sapiens), sequence (P07550 whole entry, looked up): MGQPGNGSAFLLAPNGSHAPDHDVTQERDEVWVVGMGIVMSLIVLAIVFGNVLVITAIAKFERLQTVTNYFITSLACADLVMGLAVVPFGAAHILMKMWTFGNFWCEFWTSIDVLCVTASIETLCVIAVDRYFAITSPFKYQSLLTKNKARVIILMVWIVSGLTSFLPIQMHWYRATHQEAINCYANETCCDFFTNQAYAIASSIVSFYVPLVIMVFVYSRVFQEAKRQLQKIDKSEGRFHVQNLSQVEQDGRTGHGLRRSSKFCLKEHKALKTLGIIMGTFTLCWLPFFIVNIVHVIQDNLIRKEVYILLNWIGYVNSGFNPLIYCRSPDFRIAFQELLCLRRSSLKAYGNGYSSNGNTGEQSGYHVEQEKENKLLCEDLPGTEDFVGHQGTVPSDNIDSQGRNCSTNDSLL

Take `C[C@@H]1CC[C@H]2[C@@H](C)C(=O)O[C@@H]3O[C@@]4(C)CC[C@@H]1[C@]32OO4`: the Potency entry in assay [1], in assay [2], in assay [3], in assay [4], in assay [5] and in assay [6] was “inactive” in each case. Also, the Potency entry in assay [7], in [8], in [9], in assay [10], in assay [11] and in assay [12] was “inactive” throughout. Moreover, the Potency result in assay [13] was “inactive”.
Consider `Nc1c(Cl)c(Cl)c(Cl)c(Cl)c1Cl`, for which the Potency result in [1], in [2], in [3], in assay [14], in assay [6] and in [15] was “inactive” in each case. The Potency entry in assay [16], in assay [17], in [18], in [8], in [10] and in assay [13] was “inactive” in each case.
As to `COP(=O)(OC)SCn1c(=O)oc2cc(Cl)cnc21`, the Potency entry in assay [1], in assay [2], in [3], in assay [4], in assay [6] and in assay [19] was “inactive” each time. The Potency result in [16], in assay [17], in [18], in assay [10], in [11] and in assay [12] was “inactive” each time. Moreover, the Potency result in assay [13] is “inactive”.
For `CCCN(CCC)c1c([N+](=O)[O-])cc(C(F)(F)F)cc1[N+](=O)[O-]`, the Potency result in assay [1], in assay [2], in [3], in assay [14], in [6] and in [15] was “inactive” each time. Further, the Potency result in assay [19], in assay [16], in [17], in assay [8], in assay [9] and in [10] was “inactive” in each case. In addition, the Potency result in [11], in [12] and in assay [13] was “inactive” each time.
With `C[C@H]1CCC[C@H](O)CCCCCc2cc(O)cc(O)c2C(=O)O1`, the Potency entry in assay [1], in [2], in [3], in assay [5], in assay [14] and in [6] was “inactive” in each case. Moreover, the Potency entry in assay [15], in assay [7], in assay [17], in assay [18], in assay [9] and in assay [12] was “inactive” in each case. Further, in assay [13], the Potency entry is “inactive”.
On to `CC1=C(C(=O)Nc2ccccc2)S(=O)(=O)CCO1`, for which the Potency result in assay [1], in [2], in assay [3], in [4], in [5] and in [14] was “inactive” in each case. Further, the Potency result in [6], in [16], in [17], in assay [18], in assay [8] and in assay [9] was “inactive” in each case. Besides, the Potency entry in [10], in assay [12] and in assay [13] was “inactive” throughout. In addition, the Potency in assay [7] is 28.9 µM (active).
`c1ccc(OCC2CO2)cc1` (centres undefined): the Potency result in assay [1], in [2], in assay [3], in [5], in assay [14] and in assay [6] was “inactive” in each case. Also, the Potency result in assay [15], in [7], in assay [19], in assay [16], in [17] and in [18] was “inactive” in each case. Moreover, the Potency result in assay [8], in assay [9], in [10], in assay [11], in assay [12] and in [13] was “inactive” throughout.
`CCCCCOC(=O)c1ccccc1C(=O)OCCCCC`: the Potency entry in assay [1], in assay [2], in [3], in [4], in [14] and in assay [6] was “inactive” in each case. The Potency entry in [15], in assay [19], in assay [16], in assay [17], in [18] and in [8] was “inactive” each time. Besides, the Potency entry in [9], in assay [10], in [11], in [12] and in [13] was “inactive” throughout.
Take `CC(C)(C)C(O)C(Oc1ccc(-c2ccccc2)cc1)n1cncn1` (centres undefined): the Potency result in assay [1], in [2], in [3], in assay [4], in assay [5] and in [14] was “inactive” throughout. The Potency entry in assay [7], in assay [19], in assay [16], in [17], in assay [18] and in assay [8] was “inactive” each time. Further, the Potency entry in assay [9], in [10], in assay [12] and in assay [13] was “inactive” throughout.
As to `CCCC(C)C1(CC)C(=O)N=C(S)NC1=O` (centres undefined), the Potency entry in [1], in [2], in assay [3], in assay [14], in [6] and in assay [15] was “inactive” in each case. Further, the Potency result in [19], in assay [16], in assay [17], in [18], in [8] and in assay [9] was “inactive” in each case. For the same compound, the Potency result in assay [10], in assay [12] and in [13] was “inactive” each time.
On to `Cc1cc(C)c(C(=O)P(=O)(c2ccccc2)c2ccccc2)c(C)c1`, for which the Potency result in [1], in assay [2], in assay [3], in [5], in [6] and in assay [17] was “inactive” in each case. The Potency entry in [18] and in [13] was “inactive” in each case. Further, the Potency in assay [19] was 10.6 µM (active); in assay [16], 24.5 µM (active).
In the case of `CC(=O)[O-].CC(=O)[O-].O.O.[Zn+2]`, the Potency result in assay [1], in assay [2], in [3], in assay [14], in assay [6] and in [15] was “inactive” in each case. Further, the Potency entry in assay [19], in assay [16], in assay [17], in assay [18], in assay [8] and in assay [9] was “inactive” each time. For the same compound, the Potency entry in assay [10], in assay [12] and in assay [13] was “inactive” throughout.
Regarding `CC(c1ccc(O)cc1)(c1ccc(O)cc1)c1ccc(O)cc1`, the Potency result in assay [1], in assay [2], in [3], in assay [5], in assay [14] and in [6] was “inactive” each time. The Potency result in [17], in assay [18], in [10], in assay [11], in assay [12] and in assay [13] was “inactive” throughout. Moreover, the figures for the Potency in [19] and in assay [16] were 23.7 µM (active) and 49 µM (active), respectively.
On to `CCOP(=S)(OCC)SCn1nnc2ccccc2c1=O`, for which the Potency entry in assay [1], in [2], in [3], in assay [14], in assay [6] and in [16] was “inactive” in each case. For the same compound, the Potency entry in [17], in [18], in assay [10], in assay [12] and in [13] was “inactive” each time. The Potency in assay [4] is 3.24 µM (active).
